ELG1 DNA repair = ELG1-dependent DNA repair inhibition | HEK293T ELG1-luciferase reporter, luminescence, 16 h; DNA damage induced by 5-fluorouridine | Potency, µM (highest dose often 46.1 µM), without a hit: at the highest dose activity change, negative = inhibition, usual class: inhibitors | 330,000 compounds, 2.3% hits | AID 504467; note: % is set by controls: 0 for no effect and ±100 for the full control effect; nearly all actives have a fitted effect of over 55% in size
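Overnight (16 hr) co-exposure of 2,000 cells/well to 5-fluorouridine and compound at 37 °C preceded detection. Luciferase was quantified via ONE-Glo luminescence; loss of signal denotes inhibition.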
FLuc modulator = inhibits or activates purified firefly luciferase, miR-21 counter-screen; P08659; purified FLuc, Km substrates, luminescence inhibition; Potency, µM (titrated, usually from 57.5 µM), inactives show top-dose activity change, negative = inhibition, actives largely listed as inhibitors; 360,000 compounds, 6.9% hits; AID 588342;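 note: plate controls were vehicle for no effect and reference inhibitor for full effect; nearly all actives have a fitted effect of over 55% in size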
Target sequence (P08659 whole entry, looked up): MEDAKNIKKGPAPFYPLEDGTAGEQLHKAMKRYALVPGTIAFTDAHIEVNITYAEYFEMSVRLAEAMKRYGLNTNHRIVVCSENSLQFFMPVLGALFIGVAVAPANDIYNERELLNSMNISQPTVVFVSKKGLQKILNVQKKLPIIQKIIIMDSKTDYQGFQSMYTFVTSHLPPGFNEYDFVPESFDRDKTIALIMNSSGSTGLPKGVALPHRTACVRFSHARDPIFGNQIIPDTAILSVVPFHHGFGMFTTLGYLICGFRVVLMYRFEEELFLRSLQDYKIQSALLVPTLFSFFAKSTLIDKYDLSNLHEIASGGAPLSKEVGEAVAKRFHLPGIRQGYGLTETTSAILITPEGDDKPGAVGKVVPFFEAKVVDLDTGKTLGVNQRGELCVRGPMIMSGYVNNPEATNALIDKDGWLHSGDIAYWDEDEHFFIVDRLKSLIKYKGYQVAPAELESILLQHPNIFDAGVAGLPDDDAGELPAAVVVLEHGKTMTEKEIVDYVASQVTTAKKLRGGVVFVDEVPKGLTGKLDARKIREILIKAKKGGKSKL
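Purified P. pyralis luciferase (10nM final) with 10uM D-luciferin and 10uM ATP (Km levels) in 50mM Tris acetate pH 7.5, 10mM Mg acetate, 0.01% Tween-20, 0.05% BSA; qHTS 6-point titration, ~60 µM downward; luminescence read.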
NPC1 promoter act = activates the NPC1 promoter; 320,000 compounds, 2.4% hits; Potency, µM (titrated, usually from 9.22 µM), without a hit: top-dose activation, usual class: activators; Huh7 NPC1 promoter luciferase reporter, 24 h; note: % of control where 0% means no effect; nearly all actives have a fitted effect of over 60% in size
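NPC1 promoter–luciferase Huh7 cells; 24 h compound; luminescence.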
Rab9 prom act = activators of Rab9 promoter; Huh7 Rab9 promoter-luciferase reporter, luminescence, 24 h; Potency, µM (top dose mostly 9.22 µM), for the others: top-dose activation, negative = inhibition, usual class: activators; 320,000 compounds, 2.8% hits; note: % of control where 0% means no effect; nearly all actives have a fitted effect of over 60% in size
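Luminescence read-out: Huh7 cells stably expressing Rab9-luciferase, treated 24 h with compound at 37 °C, then lysed with luciferase reagent for 10 min at ambient before reading.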
ELG1 genotoxic = induces genotoxicity in HEK293T cells with luciferase-tagged ELG1. HEK293T ELG1-luciferase reporter, luminescence, 16 h. Potency, µM (doses to about 46 µM), without a hit: at the highest dose activity change, positive = activation, hits mostly activators. 330,000 compounds, 1.3% hits. AID 504466; note: % of control where 0% means no effect; nearly all actives have a fitted effect of over 60% in size
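Step 1: seed 2,000 HEK293T ELG1-luciferase cells per well. Step 2: add compound or DMSO, incubate 16 hr at 37 °C. Step 3: ONE-Glo, 30 min at room temperature, read luminescence.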
SMN2 splice up = enhancers of SMN2 splice variant expression | HEK293 SMN2-luciferase splicing reporter, luminescence, 30-36 h | Potency, µM (top dose mostly 46.1 µM), for inactives: at the highest dose activity change, positive = activation, most hits filed as activators | 210,000 compounds, 2.8% hits; note: % of control where 0% means no effect; nearly all actives have a fitted effect of over 55% in size
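HEK293 cells carry an SMN2 minigene-luciferase reporter in which exon 7 inclusion puts luciferase in frame. Cells were seeded at 2000 cells/well, attached for 10-12 hours, then exposed to compounds for 30-36 hours at 37C before ONE-Glo luminescence.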
* marks the source's active call; other numbers are inactive results; [ ] = dose if it differs, or a comment. Compounds with a hit are over-represented: about 9.2% of the library has one in this group of screens. Calls come from the whole dose curve; as a rule, active = well fitted curve in the direction sought with a large enough effect; inconclusive = small, poorly fitted or top-dose-only effect, or another doubt; inactive = no such curve, though single readings can be large; an effect the other way counts as inactive or inconclusive. Potency is the fitted concentration of half-maximal effect.

How did COc1ccc(Cn2c(C(C)C)nc3sc4ccccc4c(=O)c3c2=O)cc1 do in these assays?
ELG1 DNA repair: -8%; FLuc modulator: 5%; NPC1 promoter act: -3%; Rab9 prom act: -9%; ELG1 genotoxic: -5%

How did COc1cc(OC)c2c(=O)c(-c3ccccc3)coc2c1 do in these assays?
SMN2 splice up: 11µM*

How did Cc1cccc(C(=O)N2CCCCC2CCN2CCCCC2)c1 (stereo unspecified) do in these assays?
FLuc modulator: 1%; SMN2 splice up: -7%

Results for Fc1ccc(-c2cnc(-c3cccs3)o2)cc1 ?
ELG1 DNA repair: inconclusive; FLuc modulator: 6µM*; NPC1 promoter act: 4µM*; Rab9 prom act: 3.5µM*; ELG1 genotoxic: inconclusive; SMN2 splice up: 17%

Results for O=C(NNC(=O)C1[C@H]2CCCC[C@@H]12)Nc1cccc2ccccc12 (stereo partly specified) ?
ELG1 DNA repair: 26µM*; FLuc modulator: -16%; NPC1 promoter act: 7%; Rab9 prom act: -2%; ELG1 genotoxic: -10%

What do the screens show for `Cc1cccc(C)c1NC(=O)/C(C#N)=C/c1cccs1`?
ELG1 DNA repair: -12%; FLuc modulator: 0%; NPC1 promoter act: -8%; Rab9 prom act: 15%; ELG1 genotoxic: 2%; SMN2 splice up: -6%

Results for COc1cccc(NC(=O)C(=O)N/N=C(\C)CC(=O)Nc2ccc(NC(C)=O)cc2)c1 ?
ELG1 DNA repair: inconclusive; FLuc modulator: 11µM*; NPC1 promoter act: -2%; Rab9 prom act: 12%; ELG1 genotoxic: inconclusive

Results for COc1ccccc1OCCCOc1ccc([N+](=O)[O-])cc1Cl ?
ELG1 DNA repair: inconclusive; FLuc modulator: 5.4µM*; NPC1 promoter act: inconclusive; Rab9 prom act: 4.5µM*; ELG1 genotoxic: 16%; SMN2 splice up: inconclusive

Results for COC(=O)c1ccc(OCC(=O)c2ccccc2)cc1 ?
ELG1 DNA repair: inconclusive; FLuc modulator: 7.6µM*; NPC1 promoter act: 3.2µM*; Rab9 prom act: 3.2µM*; ELG1 genotoxic: inconclusive; SMN2 splice up: 13µM*

What do the screens show for `COc1ccc(C(=O)O)cc1S(=O)(=O)Nc1ccccc1C(=O)NCc1ccc2c(c1)OCO2`?
ELG1 DNA repair: 10%; NPC1 promoter act: 2%; Rab9 prom act: -2%; ELG1 genotoxic: 2%

How did N=c1c(S(=O)(=O)c2ccc(Cl)cc2)cc2c(=O)n3ccccc3nc2n1C1CCCCC1 do in these assays?
ELG1 DNA repair: inconclusive; FLuc modulator: inconclusive; NPC1 promoter act: 28%; Rab9 prom act: 15%; ELG1 genotoxic: inconclusive

Results for CN(Cc1ccn[nH]1)C(=O)C1CCC(=O)N(Cc2cccc(C(F)(F)F)c2)C1 (stereo unspecified) ?
ELG1 DNA repair: 0%; FLuc modulator: 4%; NPC1 promoter act: -1%; Rab9 prom act: -3%; ELG1 genotoxic: 1%

How did CCCCc1nnc(NC(=O)CC(=O)Nc2ccccc2C(=O)O)s1 do in these assays?
ELG1 DNA repair: 2%; FLuc modulator: 17µM*; NPC1 promoter act: 10%; Rab9 prom act: -1%; ELG1 genotoxic: 2%; SMN2 splice up: -13%

How did O=C(NCc1ccccc1)C(c1ccncc1)N(C(=O)c1csnn1)c1ccccc1F (stereo unspecified) do in these assays?
ELG1 DNA repair: 17%; FLuc modulator: -1%; NPC1 promoter act: -1%; Rab9 prom act: -2%; ELG1 genotoxic: -3%

Results for Cc1cccc2c(=O)oc(-c3ccccc3Cl)nc12 ?
ELG1 DNA repair: -22%; FLuc modulator: inconclusive; NPC1 promoter act: -3%; Rab9 prom act: 0%; ELG1 genotoxic: -4%

What do the screens show for `CSc1nnc(-c2ccccc2N=Cc2c(C)[nH]n(-c3ccc4ccccc4c3)c2=O)c(=O)[nH]1`?
ELG1 DNA repair: inconclusive; FLuc modulator: 9.5µM*; NPC1 promoter act: 18%; Rab9 prom act: 7%; ELG1 genotoxic: 19%; SMN2 splice up: inconclusive

Results for Cc1ccc(Cc2nc3ccccc3nc2SCC(=O)Nc2ccc3c(c2)OCO3)cc1 ?
FLuc modulator: 4%

What do the screens show for `O=C(NCCN1CCOCC1)c1ccc(NC(=O)C2COc3ccccc3O2)cc1` (stereo unspecified)?
ELG1 DNA repair: 13%; FLuc modulator: -2%; NPC1 promoter act: -9%; Rab9 prom act: -1%; ELG1 genotoxic: 14%; SMN2 splice up: -14%

How did O=C(OCN1C(=O)c2ccccc2C1=O)c1cccnc1SC(F)F do in these assays?
ELG1 DNA repair: 1%; FLuc modulator: -1%; NPC1 promoter act: 0%; Rab9 prom act: 4%; ELG1 genotoxic: 3%

What do the screens show for `Cc1cccc(C(=O)Nc2ccccc2-c2nc(-c3ccccc3)no2)c1`?
FLuc modulator: -5%

Results for O=C(c1cccn1-c1nnc(N2CCCC2)s1)N1CCN(c2ccc(Cl)cc2)CC1 ?
FLuc modulator: -10%

Results for O=C(CSc1nnnn1-c1ccccc1)CC(=O)Nc1ccc(Cl)cc1 ?
ELG1 DNA repair: 16µM*; FLuc modulator: -15%; NPC1 promoter act: 9%; Rab9 prom act: 7%; ELG1 genotoxic: -16%; SMN2 splice up: -48%

Results for NC(=O)C1CCN(C2CC(=O)NC2=O)CC1 (stereo unspecified) ?
ELG1 DNA repair: 16%; FLuc modulator: 2%; NPC1 promoter act: -2%; Rab9 prom act: -3%; ELG1 genotoxic: -1%; SMN2 splice up: 16%

What do the screens show for `COc1ccccc1-c1nc(-c2ccc(Br)cc2)no1`?
ELG1 DNA repair: inconclusive; FLuc modulator: 4.8µM*; NPC1 promoter act: inconclusive; Rab9 prom act: 5µM*; ELG1 genotoxic: 3.7µM*; SMN2 splice up: 16µM*

Results for NC(=O)c1ccccc1NC(=O)CN1CCN(Cc2ccc(Cl)cc2Cl)CC1 ?
ELG1 DNA repair: 10µM*; FLuc modulator: 2%; NPC1 promoter act: -10%; Rab9 prom act: -6%; ELG1 genotoxic: -6%

How did CN(C)c1ccc(-n2cc3c(=O)n(C)c(=O)n(C)c3c2)cc1 do in these assays?
ELG1 DNA repair: inconclusive; FLuc modulator: 17µM*; NPC1 promoter act: inconclusive; Rab9 prom act: inconclusive; ELG1 genotoxic: inconclusive; SMN2 splice up: -8%

How did Cc1ccc(N/C=C/C(=O)c2sc(-c3ccccc3)nc2C)cc1 do in these assays?
ELG1 DNA repair: inconclusive; FLuc modulator: 6µM*; NPC1 promoter act: -2%; Rab9 prom act: 2%; ELG1 genotoxic: -4%; SMN2 splice up: -12%

How did CN(Cc1cccnc1)C(=O)c1cc(S(=O)(=O)Nc2ccccc2F)ccc1Cl do in these assays?
ELG1 DNA repair: -3%; FLuc modulator: 1%; NPC1 promoter act: 1%; Rab9 prom act: -5%; ELG1 genotoxic: 0%
